Measured values from the supplement of paper PMC6555819.

Tests used:
Assay in all cases: PBM binding z-score (relative to random genomic background probes); higher = stronger binding; sequences stand for … in GC…GCGATTGACAGCGTAGAATGAAGG
[1] = system: RARb homodimer (NR concentration 270 nM)
How it was run: (§1)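 Custom Agilent 4×180K protein-binding microarrays carried double-stranded probes, each with a 34-nt variable region. These regions held direct-repeat seeds, single-nucleotide variants, half-site ablations and random human genomic background sequences. Ligand-free nuclear receptor dimers were incubated on the arrays for 1 h, antibodies against each partner (one per run) detected binding, and scanned fluorescence was regression-normalized. Binding z-scores take the random background probes as reference.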

[2] = system: RARg:RXRa (NR concentration 270 nM, RXRa partner concentration 90 nM)
How it was run: as §1

[3] = system: RARg homodimer (NR concentration 270 nM)
How it was run: as §1

[4] = system: RXRa DBDmut IVT, anti-RXR (DBD mutation: RXRa K156A/R161A, NR concentration 90 nM)
How it was run: as §1

[5] = system: RXRa homodimer (NR concentration 180 nM)
How it was run: as §1

[6] = system: THRa:RXRa (NR concentration 90 nM, RXRa partner concentration 90 nM)
How it was run: as §1

[7] = system: THRa homodimer (NR concentration 90 nM)
How it was run: as §1

[8] = system: VDR homodimer (NR concentration 270 nM)
How it was run: as §1

| Sequence | PBM binding z-score [1] | PBM binding z-score [2] | PBM binding z-score [3] | PBM binding z-score [4] | PBM binding z-score [5] | PBM binding z-score [6] | PBM binding z-score [7] | PBM binding z-score [8] |
| --- | --- | --- | --- | --- | --- | --- | --- | --- |
| CGAACTGGGTCACCAGGACAGTGAAGAGGTTGGA | 2.84 | 4.16 | 4.22 | 0.542 | 3.41 | 2.91 | 0.811 | 0.0235 |
| CCTACTGGGCCACGAAAGGTAATTGATTCAGTGA | 0.322 | 0.0783 | 0.352 | -0.464 | -0.00441 | 1.11 | -0.00813 | -0.234 |
| ATCGAATGGTCGAAGGTGAGTATACCCACCCGAA | 0.0928 | 0.392 | 0.497 | -0.884 | 0.585 | 0.0175 | -0.459 | -0.194 |
| GCTGCTAGGTCAGGTTGGTCTGCTAACGGGTACG | 2.51 | 2.46 | 3.25 | 0.755 | 1.04 | 1.89 | 0.834 | 0.554 |
| CGAACTAGTTCACCAGGACAGTGAAGAGGTTGGA | 1.09 | 1.14 | 1.44 | 2.02 | 0.753 | 1.69 | 0.658 | 1.05 |
| CCGAGTAGGTTACGAGGGGGCATTCATTGCGAAT | 2.05 | 3.01 | 2.09 | 1.21 | 2 | 3.7 | 0.405 | 2.02 |
| AGAATGGGGTTATTAAGATCAGGGAATTGCGGTC | 1.53 | 1.85 | 0.796 | 2.11 | 3.5 | 2.6 | 1.56 | 2.41 |
| TCGAGTATGTTACGGGGGCATTCAGGGATGAAGA | 1.62 | 2.19 | 1.29 | 2.11 | 1.67 | 3.98 | 1.12 | 3.01 |
| TCAGATAGGTAAAGGTGAAAGTCGAACGATATGA | 1.76 | 1.57 | 1.27 | 0.734 | 2.33 | 1.33 | -0.218 | -0.344 |
| ATATGTAGGTTAGCTGGGGTCATTCCGACTAGGC | 3.77 | 4.05 | 2.78 | 1.93 | 5.24 | 4.98 | 3.21 | 5.2 |
| CGAAGTAGGTCACCAGGACAGTGAAGAGGTTGGA | 3.32 | 4.39 | 5.16 | 1.03 | 3.57 | 2.85 | 1.2 | 0.581 |
| AGTCAAATTTCATCTAGGTAACGTAAGATATGCT | -0.24 | -0.128 | 0.382 | 0.077 | 0.184 | 0.722 | 0.526 | 0.0484 |
| CGCACTAGGTCATTGACAGGACAGTGAATAGTAA | 2.68 | 4.77 | 4.46 | 2.35 | 2.57 | 2.91 | 1.16 | 1.54 |
| ATATGTAGGTTTGGGTCATTCAGAAAGTAGGGAA | 2.2 | 1.92 | 1.33 | 1.36 | 2.05 | 2.74 | 2.23 | 2.22 |
| CAAACTAGGTCACCGGAAAGTCAAAGTCCGCATG | 3.86 | 5.17 | 5.86 | 2.01 | 3.89 | 3.54 | 1.8 | 0.741 |
| TCTAGTAGGTTACGGGGGCATTCAGGGATGAAGA | 2.73 | 3.98 | 3.21 | 2.95 | 3.28 | 4.01 | 2.2 | 3.82 |
| ATATCTAGGTTAGGGTCATTCAGAAAGTAGGGAA | 3.56 | 4.06 | 3.32 | 2.56 | 4.98 | 4.14 | 3.56 | 4.16 |
| AGAATGAGGTTAAGATTAGGGAAACAGAATACAT | 0.693 | 1.98 | 1.56 | 1.13 | 2.57 | 2.63 | 0.72 | 0.435 |
| CCTACTGGGCCATTCAGAGGTCATCGATCATATG | 4.27 | 4.89 | 3.64 | 0.733 | 4.44 | 3.34 | 1.72 | 3.03 |

| Sequence | PBM binding z-score [1] | PBM binding z-score [2] | PBM binding z-score [3] | PBM binding z-score [4] | PBM binding z-score [5] | PBM binding z-score [6] | PBM binding z-score [7] | PBM binding z-score [8] |
| --- | --- | --- | --- | --- | --- | --- | --- | --- |
| TCGAGTAGGTTACGGGGGCAGTCAGGGATGAAGA | 2.06 | 2.82 | 2.3 | 1 | 2.21 | 2.81 | 1 | 1.25 |
| ATATGTAGGTTAGGGTAATTCAGAAAGTAGGGAA | 1.35 | 1.05 | 0.966 | 0.835 | 1.16 | 1.72 | 1.34 | 1.11 |
| CTAACTAGGTCACCAGGACAGTGAAGAGGTTGGA | 3.4 | 4.69 | 5.53 | 1.67 | 3.98 | 3.51 | 2.16 | 0.856 |
| CTATGTAGATTAAGGGGGTCATTCAGTTTGAAAG | 3.68 | 4.14 | 2.94 | 2.82 | 5.19 | 3.74 | 2.37 | 5.58 |
| ATACCAAGGTTATCGTGAGGTCGTTGATACTAAC | 2.36 | 4.49 | 2 | 2.26 | 3.2 | 4.2 | 2.91 | 3.67 |
| CCGAGTAGGTTACGAGGGGGCGTTCAGTGCGAAT | 1.42 | 2.52 | 1.89 | 1.17 | 1.42 | 3.16 | 0.485 | 2.88 |
| CCTACTGGGCCACTCAGAGGTCATTGATCATATG | 4.26 | 4.46 | 3.39 | 0.734 | 4.43 | 3.41 | 1.71 | 2.75 |
| CGAACTAGGTAACCAGGACAGTGAAGAGGTTGGA | 0.378 | 0.0852 | 0.279 | -0.359 | 0.345 | 1.37 | 0.609 | -0.193 |
| ATATGTAGGTTAGGGTCAATCAGAAAGTAGGGAA | 3.59 | 4.12 | 3.71 | 1.23 | 5.05 | 3.83 | 2.6 | 2.43 |
| ATATGTAGGTTACATCGGGGTCATTCAGGCTATG | 4.16 | 5.65 | 3.14 | 2.56 | 6.42 | 4.32 | 3.16 | 6.17 |
| CTCGAAAGGTCGTCCTCAGGTGAGTATACCAAAC | 3 | 5.29 | 4.2 | 2.35 | 4.82 | 4.13 | 1.94 | 1.84 |
| TCTAGTTGGTCAAAGGCCACACACTCGAAATGCG | 1.9 | 1.77 | 1.42 | 0.875 | 1.71 | 0.626 | 0.029 | -0.00157 |
| TCTTGTAGATCAAAGCTTAAGAAAGCCGAAGCCT | -0.931 | -0.422 | -0.665 | 0.503 | -0.173 | -0.444 | -1.01 | -0.74 |
| GGAACGGGGGCATTCGAGTTGATAGCATGGCGAT | 1.62 | 2.68 | 2.39 | 3.78 | 2.47 | 4.15 | 1.09 | 4.57 |
| AGAATGAGGTTAGCAAAGATCAGGGAAACGCTTG | 0.446 | 0.938 | 0.899 | 0.105 | 1.23 | 1.8 | 0.173 | -0.135 |
| ATATGTAGGTTAGGATCATTCAGAAAGTAGGGAA | 0.531 | 0.593 | 0.675 | 0.541 | 1.01 | 0.577 | 0.347 | 0.616 |
| CTATGAAGGTTAAGGGGGTCATTCAGTTTGAAAG | 4.39 | 5.59 | 4.32 | 2.92 | 6.52 | 3.97 | 2.22 | 6.88 |
| CCGAGTAGGTTACGAGGGTGCATTCAGTGCGAAT | 0.573 | 0.908 | 0.734 | 0.804 | 1.18 | 1.71 | -0.985 | 3.12 |
| AGAATGAGGTTATACGTAGGTCAGGGAAGAAAGT | 3.18 | 6.03 | 2.35 | 1.74 | 3.96 | 3.74 | 1.44 | 1.87 |

| Sequence | PBM binding z-score [1] | PBM binding z-score [2] | PBM binding z-score [3] | PBM binding z-score [4] | PBM binding z-score [5] | PBM binding z-score [6] | PBM binding z-score [7] | PBM binding z-score [8] |
| --- | --- | --- | --- | --- | --- | --- | --- | --- |
| TCATATAGGTAATAGGTGAAAGTCGGTGTGGTAA | 0.632 | 0.482 | 0.284 | 1.59 | 1.53 | 0.534 | 0.384 | 0.435 |
| CGAACTTGGTCACCAGGACAGTGAAGAGGTTGGA | 1.06 | 0.959 | 1.47 | -0.0208 | 0.727 | 1.63 | 0.644 | -0.0725 |
| TTATCAAGGTGAAAGGTCGTTGATGCACGCCTTG | 2.42 | 4.25 | 2.44 | 0.854 | 5.89 | 3.44 | 1.19 | 1.54 |
| TCGAGTAGGTTACGGGAGCATTCAGGGATGAAGA | -0.0117 | 0.484 | 0.553 | -0.267 | 0.792 | 1.89 | -0.885 | -0.591 |
| CCTACTGGGCCAAGCTCATTGATCAGTCAAAGCA | -0.235 | -0.314 | -0.109 | -0.384 | -0.732 | -0.704 | -0.701 | -0.851 |
| TATACAGGGTCTAAGGCCAGAGTACGAATGTCGA | 0.78 | 0.921 | 1.04 | 0.336 | 0.544 | 1.05 | 0.535 | 1.12 |
| CGTCTAAGGTCAAAGGTCAGTGAAGAGATGACGG | 5.44 | 8.98 | 8.65 | 4.46 | 10.7 | 5.01 | 4.1 | 3.65 |
| ATATGTAGGGTAGGGTCATTCAGAAAGTAGGGAA | 3.53 | 3.55 | 2.77 | 2.93 | 4.34 | 4.11 | 3.7 | 4.73 |
| TCGAGTAGGGTACGGGGGCATTCAGGGATGAAGA | 1.81 | 2.33 | 1.97 | 2.6 | 1.67 | 4.02 | 1.48 | 3.8 |
| CTCGAAAGGTCGTGCTCAGGTGAGTACACCAAAC | 2.93 | 5.5 | 4.41 | 2.36 | 5.63 | 4.01 | 1.21 | 2.52 |
| ATTTGTAGGTTATCGGGTCATTCAGTTTGCGCAT | 3.53 | 3.69 | 3.01 | 1.95 | 3.61 | 3.6 | 3.62 | 4.42 |
| CGAACTAGCTCACCAGGACAGTGAAGAGGTTGGA | 0.0882 | -0.448 | -0.336 | 0.0205 | -0.153 | 0.96 | 0.613 | -0.481 |
| CGAACTAGGTCACCATGACAGTGAAGAGGTTGGA | 3.31 | 4.27 | 5.26 | 1.18 | 3.17 | 2.99 | 1.41 | 0.264 |
| CGAAATAGGTCAAAGGACAGTGAAAGGCGACGTA | 3.4 | 4.97 | 5.11 | 1.3 | 4.58 | 2.4 | -0.113 | 0.355 |
| CCGAGTAGGTGACGAGGGGGCATTCAGTGCGAAT | 1.89 | 2.34 | 2.1 | 1.05 | 1.35 | 3.34 | 0.888 | 3.45 |
| GATACAGGGGCAAGGCCAGAGTACGCGTATTGAT | 1.19 | 0.895 | 1.33 | 0.352 | 0.544 | 0.311 | -0.32 | 0.636 |
| AATACAGGGTCGCTAGGCCAGAGTAGGTACGAAT | 0.921 | 1.37 | 1.37 | 0.47 | 1.52 | 1.09 | 0.0627 | 0.727 |
| ATATGTATGTTAGGGTCATTCAGAAAGTAGGGAA | 3.03 | 3.74 | 2.71 | 2.73 | 4.9 | 4.06 | 3.17 | 3.27 |
